Shown is part of a subset that was picked to be rich in hits.
HT1080NT lethal – kills 2HG-producing HT-1080-NT fibrosarcoma cells; HT-1080-NT fibrosarcoma viability, CellTiter-Glo ATP luminescence, 48 h; Potency, µM (top dose mostly 46.1 µM), inactives show top-dose activity, negative = less viability, hits mostly cytotoxic; hit rate 1.6% among 360,000; AID 686970;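 also: NT is the 2HG producing partner of a matched IDH1 knockdown line; potency is read from the fitted curve at half-maximal effect; 0% = DMSO-treated cells and -100% = media-only wells without cells; nearly all actives have a fitted effect of over 55% in size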
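A 48-hour cytotoxicity screen used HT-1080-NT cells plated 2 hours before compound delivery. ATP-based CellTiter-Glo luminescence measured viability, normalized to DMSO and no-cell controls.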
IL1B secr inh – inhibitors of inflammasome signaling (IL-1 beta secretion). THP-1 LPS/ATP IL-1B secretion, AlphaLISA, 16 h; active compounds read low. activity change, % at 57.5 µM. hit rate 4.7% among 360,000; in the data active = activity change below about -50%; inconclusive = mostly about -30% to -49%
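THP-1 cells pretreated 1 hr with compounds (up to 57.5 uM final), then stimulated with LPS (250 ng/mL final) plus ATP (1.25 mM final); secreted IL-1B measured by AlphaLISA after 16 hr, decreased signal indicating inhibition.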
DT40 TDP1 no CPT – qHTS for Inhibitors of human tyrosyl-DNA phosphodiesterase 1 (TDP1): qHTS in cells in absence of CPT. DT40 Tdp1-/- hTDP1 cells, no CPT, ATP luminescence, 48 h. hit rate 15% among 420,000. Potency, µM (top dose mostly 46.2 µM), without a hit: at the highest dose activity change, negative = growth inhibition, hits mostly inhibitors; also: potency is read from the fitted curve at half-maximal effect; nearly all actives have a fitted effect of over 55% in size
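A cellular qHTS used chicken DT40 cells lacking endogenous Tdp1 but carrying stably transfected human TDP1. Compounds were applied without camptothecin, and cell growth kinetics were judged by ATP-dependent luminescence after ≥48 hr.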
DT40 TDP1 CPT – growth inhibition of DT40 Tdp1-/-;hTDP1 cells with camptothecin (screen for TDP1 inhibitors); Potency, µM (series often up to 46.2 µM), inactives show at the top dose activity change, negative = growth inhibition, most hits filed as inhibitors; AID 686979; chicken DT40 Tdp1-/-;hTDP1 cells + 20 nM CPT, ATP luminescence, 48 h; hit rate 12% among 420,000; also: potency is read from the fitted curve at half-maximal effect; nearly all actives have a fitted effect of over 55% in size
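Cell growth measured by CellTiter-Glo luminescence after a minimum 48 h, 37 C compound exposure with 20 nM CPT in Tdp1-knockout DT40 cells stably expressing hTDP1, seeded 400/well; qHTS titration format.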
HT1080 IDH1KD tx – kills HT-1080 cells with IDH1 knockdown; hit rate 2% among 360,000; Potency, µM (top dose mostly 46.1 µM), for the others: top-dose activity, negative = toxicity, hits mostly cytotoxic; HT-1080 IDH1 knockdown viability, ATP luminescence, 48 h; AID 686971;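 also: potency is read from the fitted curve at half-maximal effect; 0% = DMSO wells and -100% = cell-free medium wells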
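After a 2 h attachment period, IDH1KD HT-1080 cells took pin-transferred compound for 48 h at 37 °C; ATP-based luminescence after 10 min room-temperature reagent incubation reported viability.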
ALOX12 inh – blocks human arachidonate 12S-lipoxygenase; P18054; purified 12hLO, xylenol orange hydroperoxide absorbance; Potency, µM (doses to about 108 µM), for the others: top-dose activity change, negative = inhibition, hits mostly inhibitors; hit rate 1.1% among 580,000; also: potency is read from the fitted curve at half-maximal effect
Target sequence (P18054 whole entry, looked up): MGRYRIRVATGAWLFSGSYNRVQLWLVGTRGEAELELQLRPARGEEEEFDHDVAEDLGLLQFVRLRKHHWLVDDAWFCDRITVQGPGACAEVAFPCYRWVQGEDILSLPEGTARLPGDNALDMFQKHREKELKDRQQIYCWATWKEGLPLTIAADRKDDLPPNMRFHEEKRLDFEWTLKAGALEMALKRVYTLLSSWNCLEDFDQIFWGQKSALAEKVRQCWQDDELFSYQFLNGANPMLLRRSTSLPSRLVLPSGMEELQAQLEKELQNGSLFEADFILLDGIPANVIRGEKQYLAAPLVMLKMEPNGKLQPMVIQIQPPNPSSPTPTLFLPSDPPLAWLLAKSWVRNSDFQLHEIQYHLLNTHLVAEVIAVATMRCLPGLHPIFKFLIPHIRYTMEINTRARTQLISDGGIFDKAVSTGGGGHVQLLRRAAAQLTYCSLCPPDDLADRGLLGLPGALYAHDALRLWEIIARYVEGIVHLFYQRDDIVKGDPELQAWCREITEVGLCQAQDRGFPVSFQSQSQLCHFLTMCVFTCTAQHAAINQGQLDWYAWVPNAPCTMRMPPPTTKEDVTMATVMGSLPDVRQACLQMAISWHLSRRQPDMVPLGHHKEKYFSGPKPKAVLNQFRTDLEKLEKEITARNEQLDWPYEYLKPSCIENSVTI
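Purified human 12hLO at 150 nM in 25 mM Hepes, 0.01% Triton X-100, pH 7.0, preincubated 15 min at room temperature with compound. Reaction started with 40 uM arachidonic acid, 30 min at room temperature. Hydroperoxide measured by Fe-xylenol orange, 573/405 nm absorbance ratio.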
* = called active by the depositor; ? = inconclusive; nt = no result given; [ ] = remark or other dose. Unless noted, calls follow the shape of the dose curve; as a rule, active = well fitted curve in the direction sought with a large enough effect; inconclusive = small, poorly fitted or top-dose-only effect, or another doubt; inactive = no such curve, though single readings can be large; an effect the other way counts as inactive or inconclusive. Unless noted, % is scaled to controls: 0 for no effect and ±100 for the full control effect.

SMILES	HT1080NT lethal	IL1B secr inh	DT40 TDP1 no CPT	DT40 TDP1 CPT	HT1080 IDH1KD tx	ALOX12 inh
COc1ccc(NC(=S)NCCc2ccc(Cl)cc2)c(OC)c1	-17%	-10	?	?	-15%	-36%
CC1CCCCN1C(=O)CSc1c2c(nc3cc(Cl)ccc13)CCCC2 (stereo not drawn)	nt	nt	18µM*	?	nt	-14%
CC(C)c1ccc(NC(=S)N2CCN(S(=O)(=O)c3ccccc3)CC2)cc1	?	-12	-6%	-9%	-25%	?
CC(=O)N1CC2(CCN(CC3CCCCC3)C2)Cc2ccccc21 (stereo not drawn)	nt	nt	nt	nt	nt	-1%[6.33 µM]
CCCCCCOc1ccc(/C=C/c2nc3ccccc3s2)cc1	nt	nt	nt	nt	nt	-10%
COc1ccc(CCNC(=O)C2CCN(C(=O)c3ccccc3C)CC2)cc1	12%	15	18µM*	?	10%	0%
COc1ccc(NC(=O)CSc2nc3cccnc3n2C)cc1	-5%	-11	-55%	-14%	-7%	3%
Cc1ccc(CNC(=O)CCC(=O)N2CCSc3nc(C)cc(C)c32)cc1	nt	nt	nt	nt	nt	40%
Cc1cc(NC(=O)C2CCC2)n(-c2ccccn2)n1	-5%	-9	?	?	-9%	-4%
O=C(/C=C/c1ccc(S(=O)(=O)N2CCOCC2)cc1)NC(=S)Nc1ccc(Cl)cc1Cl	-21%	-90*	?	?	-13%	-18%
CCN(Cc1ccccc1)S(=O)(=O)c1ccc(F)c(C(=O)Nc2cc(C(F)(F)F)ccc2Cl)c1	nt	nt	23µM*	16µM*	nt	-22%
CCCc1ccc(C(NC(=O)Cn2ccc(=O)[nH]c2=O)c2cccs2)cc1 (stereo not drawn)	nt	nt	nt	nt	nt	-23%
C/C=C/C(=O)OCC(=O)Nc1ccccc1Br	1%	-7	4%	1%	-14%	-1%
Cc1cnc(SCc2ccccn2)nc1C1CCCN(C(=O)c2ccc3c(c2)OCCO3)C1 (stereo not drawn)	nt	nt	-7%	17%[9.04 µM]	nt	15%
Cc1cc(C(=O)NC(=S)Nc2cccc(C(=O)O)c2C)ccc1[N+](=O)[O-]	7%	-2	7%	-1%	1%	20µM*
CCN(CC)CCn1cnc(-c2ccccc2)c1-c1cnc(C)s1	nt	nt	nt	nt	nt	1%
COc1ccc(S(=O)(=O)N2CCC3(CC2)CC(OCC2CC2)CCO3)cc1 (stereo not drawn)	nt	nt	nt	nt	nt	16%
CN(CCOc1ccccc1)C(=O)c1cc(S(=O)(=O)N2CCCCC2)ccc1Cl	-12%	-65*	?	?	-2%	0%
CCOC(=O)c1c(C)nn(-c2ccc(NC(=O)/C=C/C(=O)O)cc2)c1C	5%	0	1.5µM*	-14%	21%	?
O=C(N/N=C/c1ccco1)c1ccc(OCc2ccccc2)cc1	19%	-7	-26%	-28%	12%	0%
Cc1ccc(C)c(S(=O)(=O)N2CCN(C(=O)C3CCN(c4ncnc5sc(C)c(C)c45)CC3)CC2)c1	5%	?	10µM*	15µM*	-10%	-14%
COC(=O)c1ccc(C)c(NC(=O)CCNC(=O)c2ccc([N+](=O)[O-])cc2)c1	5%	10	-9%	-13%	10%	-9%
COC(=O)[C@@]12C[C@@H](CC(=O)NCc3ccccc3)C(=O)N(Cc3ccco3)C1=CCC(C)(C)C2	1%	-16	?	18µM*	-7%	2%

Screens as filed in PubChem BioAssay.
